This is part of a sample that, as a whole, favours compounds with a hit. Of some 79,000 tested, about 15% had one in any assay. Active and inactive are the calls of the source. Rule as the data show it: active = growth inhibition above about 70%; inactive = the rest.
Tests used:
[1] = NCI Yeast Anticancer Drug Screen. Data for the rad52 strain (AID 147);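 also: 0% = growth of vehicle-treated control cultures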; settings: S. cerevisiae rad52 mutant growth inhibition, hits give high values
How it was run: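 Read-out: growth inhibition versus vehicle-treated controls. Cells were a DNA repair-deficient yeast strain treated with compounds.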

[2] = NCI Yeast Anticancer Drug Screen. Data for the wt1 strain (AID 149);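 also: 0% = growth of vehicle-treated wt1 cultures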; settings: S. cerevisiae wt1 strain (SPY 50644) growth inhibition, hits give high values
How it was run: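 Each compound is tested on wt1 yeast and the loss of growth versus vehicle gives the inhibition value.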

[3] = NCI Yeast Anticancer Drug Screen. Data for the rad50EPP+ strain (AID 151);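 also: 0% = growth of vehicle-treated control cultures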; settings: S. cerevisiae rad50 mutant strain, hits give high values
How it was run: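 Growth inhibition read against vehicle controls in rad50EPP+ yeast, a strain altered in DNA damage repair, after compound exposure.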

[4] = NCI Yeast Anticancer Drug Screen. Data for the mgt1 strain (AID 153); settings: S. cerevisiae mgt1 mutant growth inhibition, hits give high values
How it was run: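 mgt1 yeast grown with test compound; read-out is growth inhibition versus vehicle-treated cultures.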

[5] = NCI Yeast Anticancer Drug Screen. Data for the rad50 strain (AID 155);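 also: 0% = growth of vehicle-only cultures of the same strain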; settings: S. cerevisiae rad50 strain growth inhibition, hits give high values
How it was run: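 Vehicle-treated cultures provide the reference for the growth inhibition reported for compound-exposed, repair-deficient yeast.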

[6] = NCI Yeast Anticancer Drug Screen. Data for the mec2-1 strain (AID 157); settings: S. cerevisiae mec2-1 strain, hits give high values
How it was run: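 Yeast mec2-1 mutant treated with compound. Readout: growth inhibition vs vehicle controls.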

[7] = NCI Yeast Anticancer Drug Screen. Data for the rad14 strain (AID 159);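 also: 0% = growth of vehicle-treated control cultures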; settings: S. cerevisiae rad14 strain growth inhibition, hits give high values
How it was run: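 Inhibition of growth is reported for a repair-deficient yeast mutant following compound treatment, calculated relative to cultures that received vehicle.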

[8] = NCI Yeast Anticancer Drug Screen. Data for the sgs1 mgt1 strain (AID 161);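 also: 0% = growth of cultures given vehicle only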; settings: S. cerevisiae sgs1 mgt1 strain, hits give high values
How it was run: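 Test agents were incubated with a DNA-repair-mutant yeast strain. Growth was then read and compared against vehicle-treated controls.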

[9] = NCI Yeast Anticancer Drug Screen. Data for the CLN2oe strain (AID 163);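 also: 0% = growth of vehicle-only control cultures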; settings: S. cerevisiae CLN2oe strain, hits give high values
How it was run: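 Read-out: yeast growth inhibition, expressed relative to vehicle-only controls. The strain bears an engineered cell-cycle alteration.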

[10] = NCI Yeast Anticancer Drug Screen. Data for the bub3 strain (AID 167); settings: S. cerevisiae bub3 mutant strain, hits give high values
How it was run: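 Mutant yeast screening strain plus compound; vehicle-treated cultures serve as the 0% inhibition reference.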

[11] = NCI Yeast Anticancer Drug Screen. Data for the wt2 strain (AID 169); settings: S. cerevisiae wt2 strain growth inhibition, hits give high values
How it was run: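 Read-out: growth inhibition versus vehicle-treated control cultures after compound exposure of the yeast strain.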

[12] = NCI Yeast Anticancer Drug Screen. Data for the mlh1 strain (AID 171);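 also: 0% = growth of vehicle-treated control cultures of the same strain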; settings: S. cerevisiae mlh1 strain growth inhibition, hits give high values
How it was run: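 Read-out: growth inhibition versus vehicle controls. Strain: engineered yeast with a defined DNA repair or cell cycle defect, compound-treated.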

[13] = NCI Yeast Anticancer Drug Screen. Data for the sgs1 strain (AID 173);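 also: 0% = growth of vehicle-only control cultures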; settings: S. cerevisiae sgs1 mutant, hits give high values
How it was run: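 Read-out: yeast growth inhibition relative to vehicle controls, following compound exposure of a strain with a defined DNA repair/cell cycle alteration.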

[14] = NCI Yeast Anticancer Drug Screen. Data for the mlh1 rad18 strain (AID 175); settings: S. cerevisiae mlh1 rad18 strain growth inhibition, hits give high values
How it was run: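 Yeast w/ defined DNA-repair lesions; compound exposure; growth vs vehicle controls → % inhibition.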

[15] = NCI Yeast Anticancer Drug Screen. Data for the rad18 strain (AID 177); settings: S. cerevisiae rad18 mutant growth inhibition, hits give high values
How it was run: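 Readout: growth inhibition vs vehicle controls. Cells: genetically altered yeast strain, DNA repair defect.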

[16] = at 5.0 µM (retest, dose inferred, filed as 0.5)
[17] = at 50.0 µM (retest, dose inferred, filed as 5.0)

Measured: growth inhibition

CC1(c2ccccc2)O[C@@H]2C[C@H]3[C@@H]4CCC5=CC(=O)C=C[C@]5(C)[C@@]4(F)[C@@H](O)C[C@]3(C)[C@]2(C(=O)CO)O1 (stereo not given in full)
active: [1]; at 100.0 µM 98% | [2]; at 100.0 µM 94% | [4]; at 100.0 µM 98% | [5]; at 50.0 µM 92.7% | [5]; at 100.0 µM 97% | [6]; at 50.0 µM 91.2% | [6]; at 100.0 µM 98% | [7]; at 33.0 µM 75% | [7]; at 100.0 µM 99% | [8]; at 50.0 µM 92.1% | [9]; at 100.0 µM 98% | [10]; at 50.0 µM 90.9% | [10]; at 100.0 µM 95% | [11]; at 100.0 µM 98% | [12]; at 100.0 µM 96% | [13]; at 100.0 µM 97% | [14]; at 50.0 µM 96.2% | [15]; at 33.0 µM 76% | [15]; at 100.0 µM 98%
inactive: [1]; at 1.2 µM -3% | [1]; at 3.7 µM -2% | [1]; at 11.0 µM 6% | [1]; at 33.0 µM 62% | [2]; at 1.2 µM 0% | [2]; at 3.7 µM 6% | [2]; at 11.0 µM 3% | [2]; at 33.0 µM 24% | [3]; at 1.2 µM 3% | [3]; at 3.7 µM 3% | [3]; at 11.0 µM 7% | [3]; at 33.0 µM 11% | [3]; at 100.0 µM 23% | [4]; at 1.2 µM -2% | [4]; at 3.7 µM -5% | [4]; at 11.0 µM -5% | [4]; at 33.0 µM 53% | [5]; at 1.2 µM -2% | [5]; at 3.7 µM 0% | [5]; [16] 15% | [5]; at 11.0 µM 6% | [5]; at 33.0 µM 51% | [5]; [17] 35% | [6]; at 1.2 µM 3% | [6]; at 3.7 µM 5% | [6]; [16] 1% | [6]; at 11.0 µM 10% | [6]; at 33.0 µM 41% | [6]; [17] 8% | [7]; at 1.2 µM -2% | [7]; at 3.7 µM 2% | [7]; at 11.0 µM 11% | [8]; [16] 2% | [8]; [17] 33% | [9]; at 1.2 µM -5% | [9]; at 3.7 µM -11% | [9]; at 11.0 µM -4% | [9]; at 33.0 µM 53% | [10]; at 1.2 µM -3% | [10]; at 3.7 µM -10% | [10]; [16] -11% | [10]; at 11.0 µM -4% | [10]; at 33.0 µM 21% | [10]; [17] 10% | [11]; at 1.2 µM 1% | [11]; at 3.7 µM -1% | [11]; at 11.0 µM -2% | [11]; at 33.0 µM 60% | [12]; at 1.2 µM -1% | [12]; at 3.7 µM 2% | [12]; at 11.0 µM 5% | [12]; at 33.0 µM 66% | [13]; at 1.2 µM 0% | [13]; at 3.7 µM 3% | [13]; at 11.0 µM 10% | [13]; at 33.0 µM 62% | [14]; [16] -4% | [14]; [17] 56% | [15]; at 1.2 µM -1% | [15]; at 3.7 µM 4% | [15]; at 11.0 µM 21%

From PubChem BioAssay (NCI)
